This is an account of results in PubChem BioAssay (NCATS).

Records with an inconclusive call do not appear. Activity calls are given as the source filed them. Unless noted, calls come from the whole dose curve; as a rule, active = well fitted curve in the direction sought with a large enough effect; inconclusive = small, poorly fitted or top-dose-only effect, or another doubt; inactive = no such curve, though single readings can be large; an effect the other way counts as inactive or inconclusive.

In assay [1] the target is Endonuclease 4 (Escherichia coli (strain K12)) (UniProt P0A6C1). Description: Counterscreen for APE1 Inhibitors: qHTS Validation Assay for Inhibitors of Endonuclease IV (AID 1708). In outline:
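Enzyme (2 nM) + compound, 15 min RT; add 50 nM TAMRA/BHQ-2 THF-site dsDNA; kinetic read ex525/em598, 3 reads/60 s; activity = read 3 − read 1. Buffer Tris pH 7.5, 50 mM NaCl, 2 mM MgCl2, DTT, Tween-20.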

Assay [2] is described as follows: qHTS for differential inhibitors of proliferation of Plasmodium falciparum line 7G8 (AID 1815).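 Note: parasite growth measured after three days of incubation.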 Note: potency is the fitted concentration of half-maximal effect. A general note: In qHTS, concentration-response curves come from the screen itself.
A short description of assay [3]: qHTS for differential inhibitors of proliferation of Plasmodium falciparum line GB4 (AID 1816).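 Note: parasite growth measured after 72 h incubation.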 Note: potency is the fitted concentration of half-maximal effect. Conditions: Potency: Plasmodium falciparum GB4 proliferation inhibition.
Assay [4] is described as follows: qHTS for differential inhibitors of proliferation of Plasmodium falciparum line 3D7 (AID 1876). Note: potency is the fitted concentration of half-maximal effect.
A short description of assay [5]: qHTS for differential inhibitors of proliferation of Plasmodium falciparum line D10 (AID 1877).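 Note: parasites grown with compound for 72 h before DNA staining.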 Note: potency is the fitted concentration of half-maximal effect.
Assay [6] can be described thus: qHTS for differential inhibitors of proliferation of Plasmodium falciparum line Dd2 (AID 1882). Note: nearly all actives have a fitted effect of over 65% in size. Note: potency is the fitted concentration of half-maximal effect. The settings on record: Potency: Plasmodium falciparum Dd2 proliferation inhibition. Summed up: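 SYBR Green DNA fluorescence (ex 485, em 535 nm) after overnight lysis quantifies parasite growth; compound exposure lasted 72 h at 37 C on infected red cells at 2.5% hematocrit, 0.3% parasitemia (final). Artemisinin 0.29 uM and vehicle wells define normalization.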

Assay [7] is described as follows: qHTS for differential inhibitors of proliferation of Plasmodium falciparum line W2 (AID 1883).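 Note: parasites grown with compound for 72 h before lysis and staining.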 Note: potency is the fitted concentration of half-maximal effect. Conditions: Potency: Plasmodium falciparum W2 proliferation inhibition.
Assay [8] can be described thus: qHTS for differential inhibitors of proliferation of Plasmodium falciparum line HB3 (AID 1886).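 Note: parasites grown with compound for 72 h before SYBR Green readout.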 Note: potency is the fitted concentration of half-maximal effect. Conditions: Potency: Plasmodium falciparum HB3 proliferation inhibition.
The nature of assay [9]: qHTS Assay for Identification of Small Molecule Inducers of Hypoxia Response (AID 2120; active = well fitted curve in the direction sought with a large enough effect in the signal ratio, with a control signal flat, not every such curve was filed as active; the % refers to the signal ratio). In outline: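 Reporter induction read as the CCF4 blue/green (460nm/530nm) emission ratio after 2.5 h dye loading at room temperature. ME-180 HRE-beta-lactamase cells received titrated compounds for 17 h at 37 degrees Celsius; AC50 values derived.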
Assay [10] can be described thus: qHTS Assay for Modulators of Human Peripheral Myelin Protein 22 (PMP22) Expression/Activity (AID 1967; active = well fitted curve in the direction sought with a large enough effect in the signal ratio; the % refers to the signal ratio). In outline: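 Quantitative HTS in a mouse Schwann cell line expressing dual click beetle luciferases: Pmp22 promoter (green) and control EF-alpha promoter (red). After 24h treatment, corrected green/red signal ratio gave %Activity relative to untreated cells.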

In the case of `C[N+](C)(C)CCCCCC[N+](C)(C)C`, in assay [1], the call was inactive. In addition, the Potency result in assay [2], in assay [3], in assay [4], in assay [5], in assay [6] and in assay [7] was “inactive” in each case. In assay [8], the Potency entry was “inactive”.

In the case of `NC(N)=Nc1nc(CSCC/C(N)=N/S(N)(=O)=O)cs1`, the call in assay [1] was inactive. In addition, the Potency result in assay [2], in [3], in assay [4], in [5], in [6] and in assay [7] was “inactive” throughout. Also, the Potency result in assay [8] is “inactive”.

Take `Cc1cccc(C)c1OCC(C)N` (centres undefined): the outcome in [1] was inactive. Also, the Potency in assay [2] was 12.6 µM (active); in [3], 12.6 µM (active); in assay [7] it was 7.94 µM (active). Further, the Potency result in assay [4], in assay [5] and in assay [8] was “inactive” throughout.

Regarding `COC(=O)[C@@H]1[C@H]2C[C@H]3c4[nH]c5ccccc5c4CCN3C[C@@H]2CC[C@@H]1O`, the outcome in assay [1] was inactive. For the same compound, the Potency result in assay [6] is “inactive”.

Consider `CCN(CC)CCOC(=O)c1ccc(N)cc1`, for which the Potency entry in assay [2], in [3], in assay [4], in assay [5], in assay [6] and in [8] was “inactive” each time.

On to `CC1(C)CCC2=C(O1)c1ccccc1C(=O)C2=O`, for which, in assay [1], the compound was called inactive. The Potency is 3.55 µM (active) in assay [2]; 3.98 µM (active) in [3]; 10 µM (active) in [4]; 11.2 µM (active) in assay [5]; 12.6 µM (active) in assay [6]; 7.08 µM (active) in assay [7]. Besides, the Potency in assay [8] was 12.6 µM (active).

On to `CC(=O)c1ccc(S(=O)(=O)NC(=O)NC2CCCCC2)cc1`, for which the compound was called inactive in assay [1]. The Potency entry in [2], in assay [3], in [4], in [5], in assay [6] and in assay [7] was “inactive” throughout. The Potency result in assay [8] was “inactive”.

Regarding `CCN(CC)C(=O)c1ccc(O)c(OC)c1`, the compound was called inactive in assay [1]. The Potency entry in [2], in assay [3], in [4], in assay [5], in assay [6] and in [7] was “inactive” each time. Also, in assay [8], the Potency entry was “inactive”.

Consider `O=C(O)Cc1cccc2ccccc12`, for which, in assay [9], the outcome was inactive.

For `CC(=O)N[C@@H](CS)C(=O)O`, the compound was classed as inactive in assay [1]. Also, the Potency result in [2], in assay [3], in assay [4], in assay [5], in [6] and in assay [7] was “inactive” throughout. The Potency result in assay [8] was “inactive”.

In the case of `NCCS`, the compound was classed as inactive in [1]. Moreover, the Potency result in assay [2], in assay [3], in assay [4], in assay [5], in assay [6] and in [7] was “inactive” throughout. The Potency entry in assay [8] is “inactive”.

In the case of `O=C1NCC2(CCN(CCc3ccccc3)CC2)O1`, the Potency entry in assay [2], in [4], in assay [5], in assay [6] and in assay [8] was “inactive” each time. The outcome in assay [10] was inactive.

With `CCCCC1C(=O)N(c2ccccc2)N(c2ccccc2)C1=O`, the call in assay [1] and in assay [9] was inactive. Moreover, the Potency is 14.1 µM (active) in assay [3], 11.2 µM (active) in assay [4] and 11.2 µM (active) in assay [7].

As for `O=c1[nH]cnc2c1ncn2[C@H]1CC[C@@H](CO)O1`, in assay [9], the call was inactive.

As to `CCN1CCC[C@H]1CNC(=O)c1cc(S(N)(=O)=O)ccc1OC`, in assay [1], the compound was classed as inactive. Further, the Potency entry in assay [2], in [3], in [4], in assay [5], in [6] and in [7] was “inactive” in each case. Besides, the Potency entry in assay [8] is “inactive”.

Turning to `CN(C)CCC(c1ccccc1)c1ccccn1` (centres undefined), in assay [1], the result was inactive. The Potency is 5.62 µM (active) in assay [3] and 3.55 µM (active) in [7]. For the same compound, the Potency result in assay [4], in [5] and in [8] was “inactive” in each case.

Take `COc1ccccc1N1CCN(CCCNc2cc(=O)n(C)c(=O)n2C)CC1`: the compound was called inactive in assay [1]. For the same compound, the Potency entry in assay [2] and in assay [6] was “inactive” throughout. Moreover, the Potency in [4] and in assay [7] was 10 µM (active) in each case.

On to `CC(=O)CCCCn1c(=O)c2c(ncn2C)n(C)c1=O`, for which the Potency result in assay [2], in assay [3], in assay [4], in [5], in [6] and in assay [7] was “inactive” in each case. In addition, the Potency result in [8] is “inactive”.

As for `CCN(CC)CCNC(=O)c1ccc(N)cc1`, the call in assay [1] was inactive. For the same compound, the Potency entry in assay [2], in [3], in assay [4], in assay [5], in assay [6] and in [7] was “inactive” each time. In addition, in [8], the Potency result was “inactive”.

Turning to `COc1cccc(-c2cc(=O)c3ccccc3o2)c1N`, the compound was classed as inactive in assay [1]. Moreover, the Potency entry in [6] was “inactive”. In addition, in [7], the Potency was 12.6 µM (active).

With `O=C1NC(=O)C(c2ccccc2)(c2ccccc2)N1`, the Potency result in assay [2], in assay [3], in [4], in [5], in [6] and in [7] was “inactive” each time. For the same compound, the Potency result in [8] is “inactive”.

For `CCCNC(=O)NS(=O)(=O)c1ccc(Cl)cc1`, the compound was called inactive in assay [1] and in assay [9]. For the same compound, the Potency result in assay [2], in [3], in assay [4], in [5], in [6] and in assay [7] was “inactive” throughout. In addition, the Potency result in assay [8] is “inactive”.

`O=c1c(-c2ccc(O)cc2)coc2cc(O)ccc12`: in assay [1], the call was inactive. Besides, the Potency entry in assay [2], in assay [3], in assay [4], in assay [5], in assay [6] and in assay [7] was “inactive” in each case. In addition, the Potency entry in assay [8] was “inactive”.

For `CC/C(=C(\c1ccccc1)c1ccc(OCCN(C)C)cc1)c1ccccc1`, the Potency was 8.91 µM (active) in [2]; 12.6 µM (active) in assay [3]; 11.2 µM (active) in assay [4]; 11.2 µM (active) in assay [5]; 11.2 µM (active) in [6]; 7.94 µM (active) in assay [7]. For the same compound, the Potency in [8] was 11.2 µM (active).

With `O=C(O)CCc1nc(-c2ccccc2)c(-c2ccccc2)o1`, the result in assay [1] was inactive.

In the case of `O=C(O)c1cc(O)c2c(c1)C(=O)c1cccc(O)c1C2=O`, the compound was called inactive in [9].

For `CC1=C(/C=C/C(C)=C/C=C/C(C)=C/C(=O)Nc2ccc(O)cc2)C(C)(C)CCC1`, in [1], the compound was called inactive. Further, the Potency in [2] was 3.55 µM (active); in assay [3] it was 6.31 µM (active); in assay [4], 11.2 µM (active); in assay [5], 12.6 µM (active); in [6], 11.2 µM (active); in [7], 3.98 µM (active). Besides, the Potency in assay [8] was 12.6 µM (active).

On to `Clc1ccc(Cn2c(CN3CCCC3)nc3ccccc32)cc1`, for which the compound was classed as inactive in [1]. The Potency in [2] was 7.08 µM (active); in assay [3], 10 µM (active); in [4], 11.2 µM (active); in assay [7] it was 5.62 µM (active); in [8], 11.2 µM (active).

For `O=c1cc(-c2ccc(O)cc2)oc2cc(O)cc(O)c12`, the Potency was 11.2 µM (active) in assay [2]; 14.1 µM (active) in [3]; 12.6 µM (active) in [4]; 10 µM (active) in assay [7]; 11.2 µM (active) in assay [8]. Moreover, the Potency result in assay [6] was “inactive”.
